PubChem BioAssay (EPA / NIEHS)
The source made the active and inactive calls. The calls were made as follows: active = hit-call score of the fitted dose curve at least 0.9, where 1 is the maximum; inactive = score below 0.9.

Read-out: Vascular cell adhesion molecule 1 (VCAM1), VCAM1 (gene 7412)
Assay: BSK_MyoF_VCAM1: BioMAP Diversity Plus: MyoF Assay for Vascular cell adhesion molecule 1 (VCAM1) Biomarker Activity (AID 2284231)
Conditions: primary human lung fibroblasts
Outline: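 ELISA readout of VCAM-1 on human lung fibroblast cultures 24 hours after dosing, analyzed for signal gain relative to DMSO. Overt cytotoxicity was checked by sulforhodamine B total-protein staining in parallel cultures.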

Row | SMILES | outcome | AC50
1 | ClC(Cl)=C(Cl)C(Cl)=C(Cl)Cl | inactive | –
2 | BrCCBr | inactive | –
3 | O=[N+]([O-])c1ccc2c3c(cccc13)CC2 | inactive | –
4 | CCOC(=O)/C=C(C)/C=C/C[C@@H](C)CCCC(C)C | – | 29.2 µM (active)
5 | CC(=O)C(Cl)C(=O)N(C)C (centres undefined) | inactive | –
6 | CCNc1nc(NC(C)(C)C)nc(SC)n1 | – | 20 µM (active)
7 | OCc1ccco1 | inactive | –
8 | Nc1ccc(-c2ccc(N)c(Cl)c2)cc1Cl | – | 20 µM (active)
9 | CCOP(=S)(OCC)Oc1ccc(S(C)=O)cc1 (centres undefined) | inactive | –
10 | O=C(O)C(F)(F)C(F)(F)C(F)(F)C(F)(F)C(F)(F)C(F)(F)F | inactive | –
11 | CC1(C)Cc2cccc(O)c2O1 | inactive | –
12 | Nc1cccc2ccccc12 | inactive | –
13 | CC(C)c1ccc(CO)cc1 | inactive | –
14 | COP(=S)(OC)Oc1cc(Cl)c(Cl)cc1Cl | – | 31.1 µM (active)
15 | O=Cc1cccc(Oc2ccccc2)c1 | inactive | –
16 | CCSC(C)CC1CC(=O)C(C(CC)=NOC/C=C/Cl)=C(O)C1 (centres undefined) | inactive | –
17 | O=S(=O)(c1ccc(Cl)cc1)c1ccc(Cl)cc1 | inactive | –
18 | CCOP(=S)(OCC)SCCS(=O)(=O)CC | inactive | –
19 | COC[C@H](C)N(C(=O)CCl)c1c(C)csc1C | inactive | –
20 | COc1cc(OC)nc(NC(=O)NS(=O)(=O)c2ncccc2C(=O)N(C)C)n1 | inactive | –
21 | Oc1ccc(-c2ccccc2)cc1 | inactive | –
22 | CC(C)CCCCCCOC(=O)c1ccccc1C(=O)OCCCCCCC(C)C | inactive | –

Read-out: Interleukin 17F (IL17F), IL17F (gene 112744)
Assay: BSK_BT_xIL17F: BioMAP Diversity Plus: BT Assay for Interleukin 17F (IL17F) Biomarker Activity (AID 2284243)
Conditions: primary human B cells with PBMC
Outline: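 Human B cells co-cultured with PBMC; secreted IL-17F quantified by LumineX xMAP 24 hours after chemical dosing. Activity fitted in the positive direction against DMSO negative control as baseline.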

Row | SMILES | outcome | AC50
23 | ClC(Cl)=C(Cl)C(Cl)=C(Cl)Cl | inactive | –
24 | BrCCBr | inactive | –
25 | O=[N+]([O-])c1ccc2c3c(cccc13)CC2 | inactive | –
26 | CCOC(=O)/C=C(C)/C=C/C[C@@H](C)CCCC(C)C | – | 25.6 µM (active)
27 | CC(=O)C(Cl)C(=O)N(C)C (centres undefined) | – | 28.8 µM (active)
28 | CCNc1nc(NC(C)(C)C)nc(SC)n1 | – | 20 µM (active)
29 | OCc1ccco1 | – | 9.51 µM (active)
30 | Nc1ccc(-c2ccc(N)c(Cl)c2)cc1Cl | – | 20 µM (active)
31 | CCOP(=S)(OCC)Oc1ccc(S(C)=O)cc1 (centres undefined) | inactive | –
32 | O=C(O)C(F)(F)C(F)(F)C(F)(F)C(F)(F)C(F)(F)C(F)(F)F | inactive | –
33 | CC1(C)Cc2cccc(O)c2O1 | inactive | –
34 | Nc1cccc2ccccc12 | inactive | –
35 | CC(C)c1ccc(CO)cc1 | inactive | –
36 | COP(=S)(OC)Oc1cc(Cl)c(Cl)cc1Cl | inactive | –
37 | O=Cc1cccc(Oc2ccccc2)c1 | inactive | –
38 | CCSC(C)CC1CC(=O)C(C(CC)=NOC/C=C/Cl)=C(O)C1 (centres undefined) | inactive | –
39 | O=S(=O)(c1ccc(Cl)cc1)c1ccc(Cl)cc1 | inactive | –
40 | CCOP(=S)(OCC)SCCS(=O)(=O)CC | inactive | –
41 | COC[C@H](C)N(C(=O)CCl)c1c(C)csc1C | inactive | –
42 | COc1cc(OC)nc(NC(=O)NS(=O)(=O)c2ncccc2C(=O)N(C)C)n1 | inactive | –
43 | Oc1ccc(-c2ccccc2)cc1 | inactive | –
44 | CC(C)CCCCCCOC(=O)c1ccccc1C(=O)OCCCCCCC(C)C | inactive | –
